Laboratory results published in PMC11006913.
Changes are numbered by the printed parent chain.

Tests used:
Test in all cases: PBM; 200 nM protein, PBS
Conditions in all cases: dsDNA, one strand shown
[1] = target: ALX3 (Homo sapiens, UniProt O95076 139-225, N203Q)
[2] = target: ALX3 (Homo sapiens, UniProt O95076 139-225, N203S)
[3] = target: HOXD13 (Homo sapiens, UniProt P35453 263-343, T313R)
[4] = target: HOXD13 (Homo sapiens, UniProt P35453 263-343)
[5] = target: T1, NKX2-6 (Homo sapiens, UniProt A6NCS4 118-204)
T1 sequence: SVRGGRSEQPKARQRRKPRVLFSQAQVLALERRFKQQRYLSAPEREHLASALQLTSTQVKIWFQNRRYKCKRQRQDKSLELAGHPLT

[6] = target: HOXD13 (Homo sapiens, UniProt P35453 263-343, T313A)
[7] = target: T2, NKX2-6 (Homo sapiens, UniProt A6NCS4 118-204, F151L)
T2 sequence: T1 sequence with F34L

[8] = target: ALX3 (Homo sapiens, UniProt O95076 139-225)
[9] = target: HOXA2 (Homo sapiens, UniProt O43364 129-215, R185K)
[10] = target: HOXC9 (Homo sapiens, UniProt P31274 178-260, R222W)
[11] = target: ALX3 (Homo sapiens, UniProt O95076 139-225, L168Q)
[12] = target: ALX3 (Homo sapiens, UniProt O95076 139-225, L168V)
Sequence of ALX3 (Homo sapiens, UniProt O95076 139-225, L168V) (O95076 139-225 L168V): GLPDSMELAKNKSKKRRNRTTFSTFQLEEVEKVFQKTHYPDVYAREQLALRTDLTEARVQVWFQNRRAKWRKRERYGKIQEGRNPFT

Sequence of ALX3 (Homo sapiens, UniProt O95076 139-225, N203S) (O95076 139-225 N203S): as the sequence (O95076 139-225 L168V) above, with V30L, N65S counted along it
Sequence of HOXD13 (Homo sapiens, UniProt P35453 263-343, T313R) (P35453 263-343 T313R): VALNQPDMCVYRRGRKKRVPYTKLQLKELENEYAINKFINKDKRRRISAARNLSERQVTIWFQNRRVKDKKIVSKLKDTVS
Sequence of ALX3 (Homo sapiens, UniProt O95076 139-225) (O95076 139-225): as the sequence (O95076 139-225 L168V) above, with V30L counted along it
Sequence of HOXD13 (Homo sapiens, UniProt P35453 263-343) (P35453 263-343): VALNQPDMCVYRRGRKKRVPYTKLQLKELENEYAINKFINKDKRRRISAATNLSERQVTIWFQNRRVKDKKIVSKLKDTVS
Sequence of ALX3 (Homo sapiens, UniProt O95076 139-225, N203Q) (O95076 139-225 N203Q): as the sequence (O95076 139-225 L168V) above, with V30L, N65Q counted along it
Sequence of HOXD13 (Homo sapiens, UniProt P35453 263-343, T313A) (P35453 263-343 T313A): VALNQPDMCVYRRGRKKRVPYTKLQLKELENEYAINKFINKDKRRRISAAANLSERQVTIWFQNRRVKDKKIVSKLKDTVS
Sequence of ALX3 (Homo sapiens, UniProt O95076 139-225, L168Q) (O95076 139-225 L168Q): as the sequence (O95076 139-225 L168V) above, with V30Q counted along it
Sequence of HOXA2 (O43364 129-215 R185K): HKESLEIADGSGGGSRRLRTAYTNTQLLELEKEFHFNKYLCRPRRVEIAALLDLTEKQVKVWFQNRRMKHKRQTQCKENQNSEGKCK
Sequence of HOXC9 (P31274 178-260 R222W): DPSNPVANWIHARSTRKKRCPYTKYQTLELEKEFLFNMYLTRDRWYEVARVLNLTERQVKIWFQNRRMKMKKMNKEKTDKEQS

With AATATTAA the binding signal [1] was 8.6 upbm affinity estimate (log intensity, higher = more binding, comparable within an allelic series) and the binding signal [2] was 8.69 upbm affinity estimate (log intensity, higher = more binding, comparable within an allelic series).

For ATTAGTTA, the binding signal [1] was 8.55 upbm affinity estimate (log intensity, higher = more binding, comparable within an allelic series) and the binding signal [2] was 8.67 upbm affinity estimate (log intensity, higher = more binding, comparable within an allelic series).

ATAGCAAT was tested, and the binding signal [3] was 10.2 upbm affinity estimate (log intensity, higher = more binding, comparable within an allelic series) and the binding signal [4] was 10.7 upbm affinity estimate (log intensity, higher = more binding, comparable within an allelic series).

In the case of GCCTCCAC, the binding signal [3] is reported as 9.56 upbm affinity estimate (log intensity, higher = more binding, comparable within an allelic series), the binding signal [5] is reported as 9.6 upbm affinity estimate (log intensity, higher = more binding, comparable within an allelic series) and the binding signal [4] is reported as 9.59 upbm affinity estimate (log intensity, higher = more binding, comparable within an allelic series). The binding signal [6] was 9.61 upbm affinity estimate (log intensity, higher = more binding, comparable within an allelic series) and the binding signal [7] was 9.3 upbm affinity estimate (log intensity, higher = more binding, comparable within an allelic series).

ATTTGACC was tested, and the binding signal [1] was 8.13 upbm affinity estimate (log intensity, higher = more binding, comparable within an allelic series), the binding signal [8] was 9.49 upbm affinity estimate (log intensity, higher = more binding, comparable within an allelic series) and the binding signal [2] was 8.24 upbm affinity estimate (log intensity, higher = more binding, comparable within an allelic series).

With CTCATCAA the binding signal [1] was 8.12 upbm affinity estimate (log intensity, higher = more binding, comparable within an allelic series), the binding signal [8] was 9.41 upbm affinity estimate (log intensity, higher = more binding, comparable within an allelic series) and the binding signal [2] was 8.16 upbm affinity estimate (log intensity, higher = more binding, comparable within an allelic series).

CTCGTTAA was tested, and the binding signal [3] was 10.7 upbm affinity estimate (log intensity, higher = more binding, comparable within an allelic series), the binding signal [9] was 13.1 upbm affinity estimate (log intensity, higher = more binding, comparable within an allelic series) and the binding signal [4] was 12.1 upbm affinity estimate (log intensity, higher = more binding, comparable within an allelic series). For the same sequence, the binding signal [6] was 12 upbm affinity estimate (log intensity, higher = more binding, comparable within an allelic series).

CATTTGCC was tested, and the binding signal [1] was 7.93 upbm affinity estimate (log intensity, higher = more binding, comparable within an allelic series), the binding signal [8] was 8.86 upbm affinity estimate (log intensity, higher = more binding, comparable within an allelic series) and the binding signal [2] was 7.93 upbm affinity estimate (log intensity, higher = more binding, comparable within an allelic series).

In the case of TATATTAA, the binding signal [3] is reported as 10.7 upbm affinity estimate (log intensity, higher = more binding, comparable within an allelic series).

In the case of CCCGGCCA, the binding signal [3] is reported as 9.5 upbm affinity estimate (log intensity, higher = more binding, comparable within an allelic series), the binding signal [5] is reported as 9.65 upbm affinity estimate (log intensity, higher = more binding, comparable within an allelic series) and the binding signal [4] is reported as 9.64 upbm affinity estimate (log intensity, higher = more binding, comparable within an allelic series). For the same sequence, the binding signal [6] was 9.63 upbm affinity estimate (log intensity, higher = more binding, comparable within an allelic series) and the binding signal [7] was 9.26 upbm affinity estimate (log intensity, higher = more binding, comparable within an allelic series).

CTTATTGC was tested, and the binding signal [3] was 10.1 upbm affinity estimate (log intensity, higher = more binding, comparable within an allelic series) and the binding signal [4] was 10.7 upbm affinity estimate (log intensity, higher = more binding, comparable within an allelic series).

With ACGTTAGT the binding signal [1] was 8.16 upbm affinity estimate (log intensity, higher = more binding, comparable within an allelic series), the binding signal [8] was 9.39 upbm affinity estimate (log intensity, higher = more binding, comparable within an allelic series) and the binding signal [2] was 8.22 upbm affinity estimate (log intensity, higher = more binding, comparable within an allelic series).

With ATCACAGA the binding signal [1] was 8.15 upbm affinity estimate (log intensity, higher = more binding, comparable within an allelic series), the binding signal [8] was 9.21 upbm affinity estimate (log intensity, higher = more binding, comparable within an allelic series) and the binding signal [2] was 8.16 upbm affinity estimate (log intensity, higher = more binding, comparable within an allelic series).

With TCTATTAA the binding signal [3] was 10.7 upbm affinity estimate (log intensity, higher = more binding, comparable within an allelic series).

In the case of AGATTTTA, the binding signal [1] is reported as 8.19 upbm affinity estimate (log intensity, higher = more binding, comparable within an allelic series), the binding signal [8] is reported as 9.08 upbm affinity estimate (log intensity, higher = more binding, comparable within an allelic series) and the binding signal [2] is reported as 8.26 upbm affinity estimate (log intensity, higher = more binding, comparable within an allelic series).

With ATAAATAA the binding signal [1] was 8.6 upbm affinity estimate (log intensity, higher = more binding, comparable within an allelic series), the binding signal [10] was 11.1 upbm affinity estimate (log intensity, higher = more binding, comparable within an allelic series) and the binding signal [2] was 8.76 upbm affinity estimate (log intensity, higher = more binding, comparable within an allelic series).

ATTATTTA was tested, and the binding signal [1] was 8.54 upbm affinity estimate (log intensity, higher = more binding, comparable within an allelic series) and the binding signal [2] was 8.69 upbm affinity estimate (log intensity, higher = more binding, comparable within an allelic series).

For TATTATAA, the binding signal [1] was 8.66 upbm affinity estimate (log intensity, higher = more binding, comparable within an allelic series) and the binding signal [2] was 8.67 upbm affinity estimate (log intensity, higher = more binding, comparable within an allelic series).

In the case of ATTCATGG, the binding signal [3] is reported as 10.2 upbm affinity estimate (log intensity, higher = more binding, comparable within an allelic series) and the binding signal [4] is reported as 10.8 upbm affinity estimate (log intensity, higher = more binding, comparable within an allelic series).

AACTTCAT was tested, and the binding signal [3] was 10.1 upbm affinity estimate (log intensity, higher = more binding, comparable within an allelic series) and the binding signal [4] was 10.6 upbm affinity estimate (log intensity, higher = more binding, comparable within an allelic series).

TATAAACA was tested, and the binding signal [3] was 10.7 upbm affinity estimate (log intensity, higher = more binding, comparable within an allelic series).

For CAGTCGCA, the binding signal [1] was 7.8 upbm affinity estimate (log intensity, higher = more binding, comparable within an allelic series), the binding signal [8] was 7.85 upbm affinity estimate (log intensity, higher = more binding, comparable within an allelic series) and the binding signal [11] was 7.89 upbm affinity estimate (log intensity, higher = more binding, comparable within an allelic series). The binding signal [12] was 7.88 upbm affinity estimate (log intensity, higher = more binding, comparable within an allelic series) and the binding signal [2] was 7.8 upbm affinity estimate (log intensity, higher = more binding, comparable within an allelic series).

In the case of ATATTCAA, the binding signal [1] is reported as 8.33 upbm affinity estimate (log intensity, higher = more binding, comparable within an allelic series), the binding signal [8] is reported as 9.13 upbm affinity estimate (log intensity, higher = more binding, comparable within an allelic series) and the binding signal [12] is reported as 8.63 upbm affinity estimate (log intensity, higher = more binding, comparable within an allelic series).

For ATTTAAAT, the binding signal [1] was 8.56 upbm affinity estimate (log intensity, higher = more binding, comparable within an allelic series) and the binding signal [2] was 8.68 upbm affinity estimate (log intensity, higher = more binding, comparable within an allelic series).

AGAGGGGG was tested, and the binding signal [1] was 7.63 upbm affinity estimate (log intensity, higher = more binding, comparable within an allelic series), the binding signal [8] was 7.93 upbm affinity estimate (log intensity, higher = more binding, comparable within an allelic series) and the binding signal [11] was 7.69 upbm affinity estimate (log intensity, higher = more binding, comparable within an allelic series). For the same sequence, the binding signal [12] was 7.67 upbm affinity estimate (log intensity, higher = more binding, comparable within an allelic series) and the binding signal [2] was 7.59 upbm affinity estimate (log intensity, higher = more binding, comparable within an allelic series).

For GAATATCA, the binding signal [1] was 8.19 upbm affinity estimate (log intensity, higher = more binding, comparable within an allelic series), the binding signal [8] was 8.71 upbm affinity estimate (log intensity, higher = more binding, comparable within an allelic series) and the binding signal [2] was 8.23 upbm affinity estimate (log intensity, higher = more binding, comparable within an allelic series).

CTAACAAC was tested, and the binding signal [1] was 8.26 upbm affinity estimate (log intensity, higher = more binding, comparable within an allelic series), the binding signal [8] was 9.15 upbm affinity estimate (log intensity, higher = more binding, comparable within an allelic series) and the binding signal [2] was 8.24 upbm affinity estimate (log intensity, higher = more binding, comparable within an allelic series).

In the case of ATCGCTAA, the binding signal [1] is reported as 8.25 upbm affinity estimate (log intensity, higher = more binding, comparable within an allelic series), the binding signal [8] is reported as 9.67 upbm affinity estimate (log intensity, higher = more binding, comparable within an allelic series) and the binding signal [2] is reported as 8.28 upbm affinity estimate (log intensity, higher = more binding, comparable within an allelic series).

In the case of CTTTTATA, the binding signal [3] is reported as 10.7 upbm affinity estimate (log intensity, higher = more binding, comparable within an allelic series).

In the case of ATATTTAA, the binding signal [1] is reported as 8.67 upbm affinity estimate (log intensity, higher = more binding, comparable within an allelic series) and the binding signal [2] is reported as 8.84 upbm affinity estimate (log intensity, higher = more binding, comparable within an allelic series).

AGTTAATA was tested, and the binding signal [1] was 8.54 upbm affinity estimate (log intensity, higher = more binding, comparable within an allelic series) and the binding signal [2] was 8.65 upbm affinity estimate (log intensity, higher = more binding, comparable within an allelic series).

For TTAACTAA, the binding signal [1] was 8.53 upbm affinity estimate (log intensity, higher = more binding, comparable within an allelic series) and the binding signal [2] was 8.65 upbm affinity estimate (log intensity, higher = more binding, comparable within an allelic series).

With CATTTATA the binding signal [3] was 10.7 upbm affinity estimate (log intensity, higher = more binding, comparable within an allelic series).

In the case of CCTATTAC, the binding signal [1] is reported as 8.28 upbm affinity estimate (log intensity, higher = more binding, comparable within an allelic series), the binding signal [8] is reported as 10.8 upbm affinity estimate (log intensity, higher = more binding, comparable within an allelic series) and the binding signal [2] is reported as 8.28 upbm affinity estimate (log intensity, higher = more binding, comparable within an allelic series).

For GCATTAGA, the binding signal [1] was 8.11 upbm affinity estimate (log intensity, higher = more binding, comparable within an allelic series), the binding signal [8] was 9.95 upbm affinity estimate (log intensity, higher = more binding, comparable within an allelic series) and the binding signal [2] was 8.12 upbm affinity estimate (log intensity, higher = more binding, comparable within an allelic series).

For AATCATTC, the binding signal [1] was 8.14 upbm affinity estimate (log intensity, higher = more binding, comparable within an allelic series), the binding signal [8] was 10 upbm affinity estimate (log intensity, higher = more binding, comparable within an allelic series) and the binding signal [2] was 8.17 upbm affinity estimate (log intensity, higher = more binding, comparable within an allelic series).
